{
  "source": "the supplement of paper PMC11624193",
  "about": "“Coupling cellular drug-target engagement to downstream pharmacology with CeTEAM” (Nature Communications, 2024)",
  "molecular_target": "PARP1 L713F-nLuc biosensor (HCT116) (UniProt P09874)",
  "sequence (P09874 whole entry L713F, looked up)": "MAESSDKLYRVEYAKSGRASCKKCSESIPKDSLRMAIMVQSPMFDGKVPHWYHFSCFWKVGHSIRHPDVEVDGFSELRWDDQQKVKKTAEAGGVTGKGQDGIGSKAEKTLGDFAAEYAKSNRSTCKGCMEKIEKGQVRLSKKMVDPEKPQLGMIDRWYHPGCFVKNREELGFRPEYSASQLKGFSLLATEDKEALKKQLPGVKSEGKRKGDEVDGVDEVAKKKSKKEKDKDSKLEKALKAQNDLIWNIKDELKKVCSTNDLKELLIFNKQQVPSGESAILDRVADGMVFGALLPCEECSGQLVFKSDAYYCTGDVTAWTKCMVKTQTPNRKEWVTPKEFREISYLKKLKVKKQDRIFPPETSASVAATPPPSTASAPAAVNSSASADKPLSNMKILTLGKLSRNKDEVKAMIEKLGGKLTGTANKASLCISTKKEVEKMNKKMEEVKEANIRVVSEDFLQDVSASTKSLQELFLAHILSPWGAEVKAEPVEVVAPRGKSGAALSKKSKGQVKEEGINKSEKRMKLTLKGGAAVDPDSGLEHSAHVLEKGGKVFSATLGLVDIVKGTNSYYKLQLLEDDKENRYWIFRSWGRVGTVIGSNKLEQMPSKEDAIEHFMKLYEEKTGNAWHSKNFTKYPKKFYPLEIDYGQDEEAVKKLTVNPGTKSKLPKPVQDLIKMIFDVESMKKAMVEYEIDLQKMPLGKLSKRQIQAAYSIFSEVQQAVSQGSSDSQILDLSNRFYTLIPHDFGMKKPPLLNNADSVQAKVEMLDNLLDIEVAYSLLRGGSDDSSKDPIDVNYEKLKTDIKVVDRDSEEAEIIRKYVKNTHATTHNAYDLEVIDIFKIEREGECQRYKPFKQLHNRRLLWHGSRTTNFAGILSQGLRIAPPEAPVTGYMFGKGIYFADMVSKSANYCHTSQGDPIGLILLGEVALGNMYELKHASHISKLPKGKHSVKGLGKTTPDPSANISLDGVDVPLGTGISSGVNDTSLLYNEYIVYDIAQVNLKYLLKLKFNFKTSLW",
  "assay": "PARP1 L713F-nLuc/akaLuc ratio relative to DMSO control (biosensor stabilization) (fold change); higher = more PARP1 biosensor stabilization (target engagement / stabilizer), active = hit call of the paper",
  "conditions": "stock concentration (mM; final µM = stock mM x 1): 2; 24 h;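 active = log2 fold change beyond 2 SD from the library mean after excluding viability outliers; inactive = within 2 SD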",
  "data": [
    {"smiles": "CC(=O)c1c(O)c(C)c(O)c(Cc2c(O)c3c(c(C(=O)/C=C/c4ccccc4)c2O)OC(C)(C)C=C3)c1O", "note": "[Rottlerin]", "values": [
      {"measurement": "PARP1 L713F-nLuc/akaLuc ratio", "result": "0.628 (inactive)"}
    ]}
  ]
}
